Tests used:
Test in all cases: log2 ratio of Biotin-Ahx-Ub-VS probe labelling (fragment/DMSO); higher = less target engagement (more negative = stronger competition), active = hit call of the paper (q ≤ 0.05, log2 ratio ≤ -1)
Conditions in all cases: compound concentration: 200 uM; treatment time: 3 h
[1] = biological target: T1, USP42 (UniProt Q9H9J4)
T1 sequence (whole entry): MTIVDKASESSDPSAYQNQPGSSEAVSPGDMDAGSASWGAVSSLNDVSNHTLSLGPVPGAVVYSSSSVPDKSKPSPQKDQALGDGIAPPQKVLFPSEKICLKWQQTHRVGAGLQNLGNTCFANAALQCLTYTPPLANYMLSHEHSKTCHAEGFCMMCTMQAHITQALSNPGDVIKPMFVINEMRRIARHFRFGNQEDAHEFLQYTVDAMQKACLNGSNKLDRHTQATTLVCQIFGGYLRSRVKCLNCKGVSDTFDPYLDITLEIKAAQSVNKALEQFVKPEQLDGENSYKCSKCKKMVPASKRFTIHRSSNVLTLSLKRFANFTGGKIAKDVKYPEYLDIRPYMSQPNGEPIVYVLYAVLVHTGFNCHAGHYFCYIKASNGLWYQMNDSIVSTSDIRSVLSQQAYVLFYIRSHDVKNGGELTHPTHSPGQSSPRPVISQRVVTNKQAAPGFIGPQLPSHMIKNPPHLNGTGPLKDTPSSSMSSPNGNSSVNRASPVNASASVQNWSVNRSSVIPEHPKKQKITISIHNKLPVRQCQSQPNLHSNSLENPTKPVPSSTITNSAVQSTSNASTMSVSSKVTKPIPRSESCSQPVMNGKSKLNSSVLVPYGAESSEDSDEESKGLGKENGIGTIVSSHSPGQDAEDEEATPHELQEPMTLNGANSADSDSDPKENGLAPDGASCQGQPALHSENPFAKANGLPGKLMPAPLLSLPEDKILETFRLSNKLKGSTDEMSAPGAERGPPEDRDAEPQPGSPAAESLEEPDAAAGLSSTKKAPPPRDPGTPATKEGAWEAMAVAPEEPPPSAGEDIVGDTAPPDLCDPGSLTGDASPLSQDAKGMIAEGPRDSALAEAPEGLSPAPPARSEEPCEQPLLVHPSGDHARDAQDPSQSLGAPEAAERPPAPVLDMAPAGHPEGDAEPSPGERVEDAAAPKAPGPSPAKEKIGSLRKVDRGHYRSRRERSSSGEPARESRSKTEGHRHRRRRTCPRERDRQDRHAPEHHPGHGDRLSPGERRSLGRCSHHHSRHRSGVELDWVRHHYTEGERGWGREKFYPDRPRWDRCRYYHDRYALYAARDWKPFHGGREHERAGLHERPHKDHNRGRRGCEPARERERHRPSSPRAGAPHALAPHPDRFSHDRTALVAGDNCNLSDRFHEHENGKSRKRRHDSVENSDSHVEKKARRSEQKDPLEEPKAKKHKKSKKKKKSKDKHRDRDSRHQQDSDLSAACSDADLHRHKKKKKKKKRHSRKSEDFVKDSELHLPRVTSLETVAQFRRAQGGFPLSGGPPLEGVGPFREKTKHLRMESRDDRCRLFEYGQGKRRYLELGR
Method in brief: (§1)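 Triplicate samples of HEK293T lysate, 495 µg each, received fragment at 200 µM or vehicle for 3 h, followed by Biotin-Ahx-Ub-VS (0.5 µM final) for 1 h. After NeutrAvidin enrichment of labelled DUBs and LysC/trypsin digestion, peptides were run by diaPASEF LC-MS/MS. The values are average log2 fragment/vehicle ratios from global-median-normalised Spectronaut label-free quantities, tested by unpaired t-test on proteins having ≥2 unique peptides.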

[2] = biological target: USP46 (UniProt P62068)
Chain of USP46 (P62068 whole entry): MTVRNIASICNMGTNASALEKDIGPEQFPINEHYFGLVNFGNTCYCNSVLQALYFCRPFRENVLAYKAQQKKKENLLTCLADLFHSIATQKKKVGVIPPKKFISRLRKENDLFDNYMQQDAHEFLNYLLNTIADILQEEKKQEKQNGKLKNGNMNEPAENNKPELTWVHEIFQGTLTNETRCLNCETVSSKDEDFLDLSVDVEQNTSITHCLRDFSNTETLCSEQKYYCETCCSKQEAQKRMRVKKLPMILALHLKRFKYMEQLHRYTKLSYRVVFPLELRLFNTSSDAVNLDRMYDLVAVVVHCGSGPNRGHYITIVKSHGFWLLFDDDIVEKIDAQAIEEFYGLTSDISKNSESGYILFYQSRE
Method in brief: as §1

[3] = biological target: T2, USP47 (UniProt Q96K76)
T2 sequence (whole entry): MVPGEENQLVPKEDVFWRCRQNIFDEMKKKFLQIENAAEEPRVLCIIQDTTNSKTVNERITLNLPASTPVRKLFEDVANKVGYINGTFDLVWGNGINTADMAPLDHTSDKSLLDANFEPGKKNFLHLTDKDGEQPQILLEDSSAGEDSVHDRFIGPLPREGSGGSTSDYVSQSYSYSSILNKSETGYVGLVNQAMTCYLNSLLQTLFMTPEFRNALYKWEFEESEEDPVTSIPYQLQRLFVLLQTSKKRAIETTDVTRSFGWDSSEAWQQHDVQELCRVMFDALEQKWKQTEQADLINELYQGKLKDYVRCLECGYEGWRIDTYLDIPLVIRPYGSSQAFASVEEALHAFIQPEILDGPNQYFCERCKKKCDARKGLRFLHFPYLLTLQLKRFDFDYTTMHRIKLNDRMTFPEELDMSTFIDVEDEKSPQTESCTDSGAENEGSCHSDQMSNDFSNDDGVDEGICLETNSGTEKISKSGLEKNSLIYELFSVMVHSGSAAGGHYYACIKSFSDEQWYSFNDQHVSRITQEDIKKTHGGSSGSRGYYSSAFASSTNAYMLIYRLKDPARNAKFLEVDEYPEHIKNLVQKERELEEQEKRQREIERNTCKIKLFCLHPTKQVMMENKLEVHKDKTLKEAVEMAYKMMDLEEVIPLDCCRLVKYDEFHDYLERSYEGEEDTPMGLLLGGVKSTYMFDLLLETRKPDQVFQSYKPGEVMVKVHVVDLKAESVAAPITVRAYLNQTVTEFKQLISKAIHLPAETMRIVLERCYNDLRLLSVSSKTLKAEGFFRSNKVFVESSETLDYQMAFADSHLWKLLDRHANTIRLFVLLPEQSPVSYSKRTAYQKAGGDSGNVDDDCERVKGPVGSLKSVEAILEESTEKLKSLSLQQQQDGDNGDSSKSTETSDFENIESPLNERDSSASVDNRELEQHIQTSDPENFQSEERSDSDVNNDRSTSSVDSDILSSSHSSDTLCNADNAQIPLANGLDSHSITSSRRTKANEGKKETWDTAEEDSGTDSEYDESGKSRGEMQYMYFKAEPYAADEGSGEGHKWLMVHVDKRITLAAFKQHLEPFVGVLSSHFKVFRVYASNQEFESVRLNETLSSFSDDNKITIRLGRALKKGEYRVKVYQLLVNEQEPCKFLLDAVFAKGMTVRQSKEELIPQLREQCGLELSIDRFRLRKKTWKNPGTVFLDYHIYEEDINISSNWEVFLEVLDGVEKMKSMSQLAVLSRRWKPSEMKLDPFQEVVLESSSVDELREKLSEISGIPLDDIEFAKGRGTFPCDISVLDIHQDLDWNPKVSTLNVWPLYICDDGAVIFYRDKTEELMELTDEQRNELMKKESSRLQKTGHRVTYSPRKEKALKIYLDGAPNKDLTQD
Method in brief: as §1

[4] = biological target: T3, USP48 (UniProt Q86UV5)
T3 sequence (whole entry): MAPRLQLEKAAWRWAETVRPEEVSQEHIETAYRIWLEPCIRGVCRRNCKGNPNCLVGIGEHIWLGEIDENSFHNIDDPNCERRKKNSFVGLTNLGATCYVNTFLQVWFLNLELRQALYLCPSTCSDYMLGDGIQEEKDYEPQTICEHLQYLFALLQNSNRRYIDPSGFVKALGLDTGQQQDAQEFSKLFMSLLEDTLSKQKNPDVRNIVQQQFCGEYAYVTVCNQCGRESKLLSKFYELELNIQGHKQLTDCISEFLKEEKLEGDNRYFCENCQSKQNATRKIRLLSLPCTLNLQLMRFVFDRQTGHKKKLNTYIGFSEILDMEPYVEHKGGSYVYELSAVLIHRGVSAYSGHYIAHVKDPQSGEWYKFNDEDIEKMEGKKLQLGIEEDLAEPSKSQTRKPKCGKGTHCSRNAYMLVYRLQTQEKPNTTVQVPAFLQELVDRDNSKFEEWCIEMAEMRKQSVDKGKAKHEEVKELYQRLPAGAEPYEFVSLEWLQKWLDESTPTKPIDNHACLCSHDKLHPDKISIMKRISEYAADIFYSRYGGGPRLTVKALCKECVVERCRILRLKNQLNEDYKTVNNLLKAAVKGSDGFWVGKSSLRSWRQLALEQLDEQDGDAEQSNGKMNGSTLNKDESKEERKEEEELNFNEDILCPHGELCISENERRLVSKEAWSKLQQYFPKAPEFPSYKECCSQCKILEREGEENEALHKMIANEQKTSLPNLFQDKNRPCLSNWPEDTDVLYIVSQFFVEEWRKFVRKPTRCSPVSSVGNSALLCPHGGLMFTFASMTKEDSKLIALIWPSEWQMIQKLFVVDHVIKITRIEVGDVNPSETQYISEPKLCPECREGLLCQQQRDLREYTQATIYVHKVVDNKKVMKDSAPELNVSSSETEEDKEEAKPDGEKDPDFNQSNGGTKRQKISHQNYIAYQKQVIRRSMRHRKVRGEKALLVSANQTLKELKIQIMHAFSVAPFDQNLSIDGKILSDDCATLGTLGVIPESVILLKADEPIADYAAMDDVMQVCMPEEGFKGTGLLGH
Method in brief: as §1

[5] = biological target: T4, USP5 (UniProt P45974)
T4 sequence (whole entry): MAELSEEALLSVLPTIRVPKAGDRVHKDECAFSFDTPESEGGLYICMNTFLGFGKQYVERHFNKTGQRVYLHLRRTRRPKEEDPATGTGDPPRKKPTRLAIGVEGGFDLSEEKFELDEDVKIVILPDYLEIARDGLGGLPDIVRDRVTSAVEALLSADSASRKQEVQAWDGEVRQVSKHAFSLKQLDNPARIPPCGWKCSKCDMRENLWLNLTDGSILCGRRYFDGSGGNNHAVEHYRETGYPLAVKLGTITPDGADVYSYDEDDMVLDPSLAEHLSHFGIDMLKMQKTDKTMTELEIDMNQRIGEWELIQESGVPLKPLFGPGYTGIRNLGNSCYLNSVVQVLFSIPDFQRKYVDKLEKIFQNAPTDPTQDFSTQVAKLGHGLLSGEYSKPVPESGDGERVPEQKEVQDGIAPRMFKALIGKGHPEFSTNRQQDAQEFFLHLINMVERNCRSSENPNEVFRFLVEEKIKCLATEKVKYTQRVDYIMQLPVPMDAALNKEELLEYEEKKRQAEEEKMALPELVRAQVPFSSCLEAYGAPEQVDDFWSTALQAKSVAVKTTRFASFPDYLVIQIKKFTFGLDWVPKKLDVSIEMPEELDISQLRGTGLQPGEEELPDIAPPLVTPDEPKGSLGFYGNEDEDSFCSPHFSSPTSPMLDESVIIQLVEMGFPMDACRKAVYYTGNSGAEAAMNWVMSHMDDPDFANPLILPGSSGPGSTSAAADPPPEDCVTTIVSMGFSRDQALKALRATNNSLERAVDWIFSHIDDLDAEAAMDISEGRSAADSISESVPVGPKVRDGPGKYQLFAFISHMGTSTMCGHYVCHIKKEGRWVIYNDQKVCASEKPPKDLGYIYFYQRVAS
Method in brief: as §1

[6] = biological target: USP54 (UniProt Q70EL1)
Chain of USP54 (Q70EL1 whole entry): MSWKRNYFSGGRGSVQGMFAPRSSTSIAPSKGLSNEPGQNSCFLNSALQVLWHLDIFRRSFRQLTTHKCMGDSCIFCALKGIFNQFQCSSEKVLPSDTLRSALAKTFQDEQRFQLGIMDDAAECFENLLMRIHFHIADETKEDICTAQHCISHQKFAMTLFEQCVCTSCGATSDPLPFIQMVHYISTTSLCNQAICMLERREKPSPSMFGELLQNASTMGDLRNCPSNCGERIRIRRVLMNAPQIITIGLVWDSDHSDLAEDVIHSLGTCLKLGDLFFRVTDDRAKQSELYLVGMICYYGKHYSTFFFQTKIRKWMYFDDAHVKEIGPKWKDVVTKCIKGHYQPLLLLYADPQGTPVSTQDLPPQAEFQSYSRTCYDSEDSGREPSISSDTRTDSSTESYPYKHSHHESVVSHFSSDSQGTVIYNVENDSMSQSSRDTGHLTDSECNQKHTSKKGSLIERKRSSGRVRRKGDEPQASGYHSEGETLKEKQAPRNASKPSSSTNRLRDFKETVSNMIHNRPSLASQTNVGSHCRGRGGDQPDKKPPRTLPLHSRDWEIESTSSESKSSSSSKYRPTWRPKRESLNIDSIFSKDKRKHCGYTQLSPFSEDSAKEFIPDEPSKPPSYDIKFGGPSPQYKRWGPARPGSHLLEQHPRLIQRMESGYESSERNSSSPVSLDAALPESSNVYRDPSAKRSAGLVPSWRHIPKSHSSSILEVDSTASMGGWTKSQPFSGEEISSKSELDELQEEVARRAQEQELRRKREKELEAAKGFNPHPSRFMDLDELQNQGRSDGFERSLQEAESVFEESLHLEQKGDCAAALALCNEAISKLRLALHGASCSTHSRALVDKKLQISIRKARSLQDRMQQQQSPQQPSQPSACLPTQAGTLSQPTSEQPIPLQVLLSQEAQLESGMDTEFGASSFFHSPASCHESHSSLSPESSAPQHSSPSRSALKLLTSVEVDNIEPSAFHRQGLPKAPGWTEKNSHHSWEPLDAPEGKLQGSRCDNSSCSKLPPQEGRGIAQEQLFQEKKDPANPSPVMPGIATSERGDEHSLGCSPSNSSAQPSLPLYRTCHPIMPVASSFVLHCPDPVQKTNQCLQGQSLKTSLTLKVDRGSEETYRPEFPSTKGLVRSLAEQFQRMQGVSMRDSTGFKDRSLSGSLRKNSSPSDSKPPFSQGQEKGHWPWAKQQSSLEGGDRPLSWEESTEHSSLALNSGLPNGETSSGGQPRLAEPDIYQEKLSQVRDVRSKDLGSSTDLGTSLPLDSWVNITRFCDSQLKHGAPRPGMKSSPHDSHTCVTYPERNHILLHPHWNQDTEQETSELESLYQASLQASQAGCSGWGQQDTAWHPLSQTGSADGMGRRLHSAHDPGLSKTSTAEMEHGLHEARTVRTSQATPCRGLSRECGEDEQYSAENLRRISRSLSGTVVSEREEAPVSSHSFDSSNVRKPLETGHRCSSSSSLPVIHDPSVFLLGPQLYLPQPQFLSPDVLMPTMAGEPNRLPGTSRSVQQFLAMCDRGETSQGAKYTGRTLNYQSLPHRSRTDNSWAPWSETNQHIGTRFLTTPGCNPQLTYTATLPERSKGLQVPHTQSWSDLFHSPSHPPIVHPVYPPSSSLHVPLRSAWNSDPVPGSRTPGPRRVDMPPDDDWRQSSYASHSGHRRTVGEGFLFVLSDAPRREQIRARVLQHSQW
Method in brief: as §1

[7] = biological target: USP7 (UniProt Q93009)
Chain of USP7 (Q93009 whole entry, looked up): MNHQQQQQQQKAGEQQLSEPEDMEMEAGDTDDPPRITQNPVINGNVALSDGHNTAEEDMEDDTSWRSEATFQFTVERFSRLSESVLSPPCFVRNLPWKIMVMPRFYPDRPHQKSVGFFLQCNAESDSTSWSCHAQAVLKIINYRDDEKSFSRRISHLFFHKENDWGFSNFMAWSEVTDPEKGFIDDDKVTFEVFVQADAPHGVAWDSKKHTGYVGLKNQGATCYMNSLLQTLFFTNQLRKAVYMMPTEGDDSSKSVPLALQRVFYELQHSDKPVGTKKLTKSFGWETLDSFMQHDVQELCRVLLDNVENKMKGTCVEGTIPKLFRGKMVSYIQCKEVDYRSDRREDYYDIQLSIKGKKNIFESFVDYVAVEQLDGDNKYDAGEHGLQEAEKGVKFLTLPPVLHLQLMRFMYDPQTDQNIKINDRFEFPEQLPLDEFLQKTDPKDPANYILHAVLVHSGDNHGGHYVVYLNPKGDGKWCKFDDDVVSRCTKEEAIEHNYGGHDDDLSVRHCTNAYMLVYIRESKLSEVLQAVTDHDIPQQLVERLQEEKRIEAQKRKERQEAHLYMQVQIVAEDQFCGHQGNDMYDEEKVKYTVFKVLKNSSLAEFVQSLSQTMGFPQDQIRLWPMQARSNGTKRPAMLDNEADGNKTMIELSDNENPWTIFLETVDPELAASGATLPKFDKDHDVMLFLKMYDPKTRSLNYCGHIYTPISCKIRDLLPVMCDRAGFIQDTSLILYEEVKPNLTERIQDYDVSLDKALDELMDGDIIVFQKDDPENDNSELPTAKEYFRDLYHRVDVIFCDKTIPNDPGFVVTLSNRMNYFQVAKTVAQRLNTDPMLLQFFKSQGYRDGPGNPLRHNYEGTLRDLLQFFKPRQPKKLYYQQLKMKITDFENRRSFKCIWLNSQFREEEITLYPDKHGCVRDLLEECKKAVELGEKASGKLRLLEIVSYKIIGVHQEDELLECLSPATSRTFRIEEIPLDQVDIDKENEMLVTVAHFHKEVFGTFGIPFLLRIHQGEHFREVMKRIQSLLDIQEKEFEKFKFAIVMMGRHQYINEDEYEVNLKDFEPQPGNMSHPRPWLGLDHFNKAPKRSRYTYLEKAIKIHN
Method in brief: as §1

[8] = biological target: T5, USP8 (UniProt P40818)
T5 sequence (whole entry): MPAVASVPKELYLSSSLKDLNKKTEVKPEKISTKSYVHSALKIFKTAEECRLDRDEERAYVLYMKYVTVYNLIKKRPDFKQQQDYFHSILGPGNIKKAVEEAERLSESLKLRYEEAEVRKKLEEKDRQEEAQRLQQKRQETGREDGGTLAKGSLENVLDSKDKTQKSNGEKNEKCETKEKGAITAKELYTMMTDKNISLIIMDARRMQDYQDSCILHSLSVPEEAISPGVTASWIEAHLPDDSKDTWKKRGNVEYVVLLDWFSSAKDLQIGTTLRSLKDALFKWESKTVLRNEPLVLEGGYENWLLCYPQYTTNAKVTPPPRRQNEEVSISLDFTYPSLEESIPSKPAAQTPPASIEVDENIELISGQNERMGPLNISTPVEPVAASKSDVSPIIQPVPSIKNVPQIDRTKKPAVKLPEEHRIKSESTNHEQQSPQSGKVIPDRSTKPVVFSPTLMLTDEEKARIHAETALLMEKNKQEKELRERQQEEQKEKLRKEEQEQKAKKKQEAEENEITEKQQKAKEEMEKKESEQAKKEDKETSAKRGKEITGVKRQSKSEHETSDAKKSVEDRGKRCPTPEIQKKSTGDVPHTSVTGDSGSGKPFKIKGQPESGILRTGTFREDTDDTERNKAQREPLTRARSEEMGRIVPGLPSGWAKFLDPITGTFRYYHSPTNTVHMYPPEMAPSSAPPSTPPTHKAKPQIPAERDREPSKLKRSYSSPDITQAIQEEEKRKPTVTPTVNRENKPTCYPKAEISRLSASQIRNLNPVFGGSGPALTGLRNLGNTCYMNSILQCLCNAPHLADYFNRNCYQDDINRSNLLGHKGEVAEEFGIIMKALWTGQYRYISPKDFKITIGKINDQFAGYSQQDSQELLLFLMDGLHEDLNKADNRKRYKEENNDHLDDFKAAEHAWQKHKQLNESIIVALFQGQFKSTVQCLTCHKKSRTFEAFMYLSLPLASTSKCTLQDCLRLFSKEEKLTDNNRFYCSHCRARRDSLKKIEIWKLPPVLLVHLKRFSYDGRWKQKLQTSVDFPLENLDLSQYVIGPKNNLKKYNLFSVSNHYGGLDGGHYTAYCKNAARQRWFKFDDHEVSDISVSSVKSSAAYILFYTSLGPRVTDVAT
Method in brief: as §1

[9] = biological target: USP9X (UniProt Q93008)
Method in brief: as §1

[10] = biological target: UniProt O00487
Chain of UniProt O00487 (O00487 whole entry): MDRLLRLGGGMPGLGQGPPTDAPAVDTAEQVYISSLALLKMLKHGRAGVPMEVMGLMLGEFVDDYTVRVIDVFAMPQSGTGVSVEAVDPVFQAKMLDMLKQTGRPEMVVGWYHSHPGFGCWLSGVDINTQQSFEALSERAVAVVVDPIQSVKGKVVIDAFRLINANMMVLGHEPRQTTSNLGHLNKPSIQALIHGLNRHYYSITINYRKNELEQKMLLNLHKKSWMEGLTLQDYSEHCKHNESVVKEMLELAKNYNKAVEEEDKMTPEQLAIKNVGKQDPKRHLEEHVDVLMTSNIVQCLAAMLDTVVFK
Method in brief: as §1

Measured: log2 ratio of Biotin-Ahx-Ub-VS probe labelling

O=C(CCl)Nc1cccc2ncccc12
inactive: [1] 0.41 | [2] 0.096 | [3] 0.325 | [4] -0.121 | [5] 0.466 | [6] -0.107 | [7] -0.116 | [8] -0.176 | [9] -0.112 | [10] 0.0189

— the supplement of paper PMC11732987, “Enantioselective OTUD7B fragment discovery through chemoproteomics screening and high-throughput optimisation” (Communications Chemistry, 2025)
